Assay outcomes: PubChem BioAssay, Broad Institute
The list is not random: actives were taken first. Their share in the collection is about 1.7%.
FGF22 binding-1: binders of recombinant human FGF22 by thermal shift. SYPRO orange fluorescence; percent of sucrose octasulfate shift, DMSO zero. actives 1.5% (n = 340,000). activity (Tm shift, normalised), % at 9.99 µM. Q9HCT0;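 active = mean Tm shift, scaled 0 neutral to 100 positive control, at about 1.3% or above, every replicate too, limit read from the data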
Target sequence (Q9HCT0 whole entry, looked up): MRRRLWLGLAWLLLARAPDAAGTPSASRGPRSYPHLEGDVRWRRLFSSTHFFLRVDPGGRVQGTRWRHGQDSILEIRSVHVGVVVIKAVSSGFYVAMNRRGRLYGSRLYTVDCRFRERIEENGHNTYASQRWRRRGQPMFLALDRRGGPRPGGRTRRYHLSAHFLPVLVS
F508del corr: correctors of CFTR F508del function in bronchial epithelial cells; CFBE cells, YFP halide quenching; stimulated with forskolin plus potentiator P3; % fluorescence drop versus neutral controls; AID 720511; activity (quench increase), % at 7.58 µM; actives 0.36% (n = 350,000);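 active = mean added fluorescence quench of at least 8% versus neutral control, with both replicates also reaching 8%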;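 note: cells transiently co-express mutant CFTR-F508del with the halide-sensitive YFP; corrector assay measuring rescue of mutant channel to the surface after 24 h compound exposure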
FGF22 binding-2: binds human FGF22 shifting its melting temperature; shares compounds with FGF22 binding-1; recombinant FGF22 thermal shift, SYPRO orange fluorescence; thermal shift activity, °C (ΔTm) at 38 µM; actives 2% (n = 1,000);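 active = fitted rise in melting shift crosses a set limit at or below the top valid dose tested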
SYPRO no-protein: compound-only SYPRO artifact for FGF22 binders | shares compounds with FGF22 binding-1 | compound-only SYPRO orange thermal shift counter-screen, no protein | AC50, µM (titrated, usually from 38 µM) | actives 2% (n = 1,000);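 active = rising signal whose fitted curve reaches the 0.54 level within the top valid dose, showing a melting point, actives reach about 13 µM in these data; inactive = the rest, including activity in the opposite direction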; note: value is where the raw curve crosses a fixed level and not half-maximal
An asterisk follows results filed as active; [ ] = remark or other dose.

Screening O=C(c1ccc(F)cc1)N1[C@@H](CO)[C@@H]2c3ccccc3NC[C@@H]21 returned FGF22 binding-1 -1 and F508del corr -3.
`C[C@H](CO)N1C[C@H](C)[C@H](CN(C)S(C)(=O)=O)Oc2ccc(NS(=O)(=O)c3ccc(Cl)cc3)cc2CC1=O` gave FGF22 binding-1 0 and F508del corr -1.
CCC(=O)Nc1ccc2c(c1)C(=O)N(C)C[C@H](OC)[C@@H](C)CN(C(=O)CC)[C@@H](C)CO2 was read as FGF22 binding-1 1.5*, F508del corr 1, FGF22 binding-2 0.13[42 µM] and SYPRO no-protein inactive.
CCC(=O)Nc1ccc2c(c1)C(=O)N(C)C[C@@H](OC)[C@H](C)CN(C(=O)COC)[C@H](C)CO2 was read as FGF22 binding-1 0 and F508del corr -3.
CO[C@@H]1CN(C)C(=O)c2ccc(NC(C)=O)cc2OC[C@@H](C)N(C(=O)Cc2ccccn2)C[C@@H]1C was read as FGF22 binding-1 -1 and F508del corr 1.
`CO[C@H]1CN(C)C(=O)c2cc(C#N)ccc2OC[C@@H]2O[C@H](CC[C@H]2OC)CCN(C)C(=O)[C@@H]1C` gave FGF22 binding-1 0 and F508del corr -2.
CO[C@@H]1CN(C)C(=O)c2ccc(NC(=O)C3CC3)cc2OC[C@@H](C)N(C(=O)CN2CCOCC2)C[C@H]1C was read as FGF22 binding-1 0 and F508del corr -3.
`CN1[C@@H]2c3ccc(C4=CCCC4)c(=O)n3C[C@H]1[C@H](CO)[C@H]2C(=O)N1CCOCC1` gave FGF22 binding-1 0 and F508del corr 0.
`CCCN(C)C[C@@H]1Oc2cc(C#CC(C)(C)O)ccc2S(=O)(=O)N([C@@H](C)CO)C[C@@H]1C` gave FGF22 binding-1 1.3*, F508del corr -2, FGF22 binding-2 0.18[42 µM] and SYPRO no-protein inactive.
CCCN(C)C[C@H]1Oc2cc(C#CC(C)(C)O)ccc2S(=O)(=O)N([C@@H](C)CO)C[C@H]1C was read as FGF22 binding-1 1 and F508del corr 2.
For CO[C@H]1CN(C)C(=O)c2cc(NS(=O)(=O)c3ccc(C)cc3)ccc2OC[C@@H](C)N(C(=O)NC(C)C)C[C@@H]1C the results were FGF22 binding-1 1.2*, F508del corr 1, FGF22 binding-2 -0.021 and SYPRO no-protein inactive.
For CO[C@@H]1CN(C)C(=O)c2ccc(NC(C)=O)cc2OC[C@@H](C)N(C(=O)Cc2ccccn2)C[C@H]1C the results were FGF22 binding-1 1.4*, F508del corr 0, FGF22 binding-2 0.036[42 µM] and SYPRO no-protein inactive.
Screening CN(C)c1ccc2c(c1)[C@H]1C[C@H](CC(=O)NCc3cc(F)ccc3F)O[C@@H](CO)[C@H]1O2 returned FGF22 binding-1 -1 and F508del corr -5.
For CCCNC(=O)N1C[C@H](C)[C@@H](OC)CN(C)C(=O)c2cc(NC(=O)CCC)ccc2OC[C@H]1C the results were FGF22 binding-1 0 and F508del corr -1.
Screening O=C(C[C@H]1C[C@H]2c3cc(NC(=O)C4CCC4)ccc3O[C@H]2[C@@H](CO)O1)NCc1cccc(F)c1 returned FGF22 binding-1 -1 and F508del corr 0.
CO[C@@H]1CN(C)C(=O)c2ccc(NC(=O)C3CC3)cc2OC[C@H](C)N(C(=O)CN2CCOCC2)C[C@@H]1C was read as FGF22 binding-1 1.4*, F508del corr -2, FGF22 binding-2 0.023 and SYPRO no-protein inactive.
Screening CO[C@H]1CN(C)C(=O)c2cc(NS(=O)(=O)c3ccc(C)cc3)ccc2OC[C@@H](C)N(C(=O)NC(C)C)C[C@H]1C returned FGF22 binding-1 0 and F508del corr 2.
